# Compound activity as filed in PubChem.
# Six1-Eya2 inh – inhibitors of human Six1/Eya2 interaction | AlphaScreen GST-Six1/His-Eya2 binding, biochemical; active compounds read low | activity change, % (test concentration not listed) | hit rate 0.56% among 360,000 | AID 651725; in the data active = activity change below about -65%; inconclusive = mostly about -30% to -63%; note: % is set by controls: 0 for no effect and ±100 for the full control effect
# Target sequence (O00167 whole entry, looked up): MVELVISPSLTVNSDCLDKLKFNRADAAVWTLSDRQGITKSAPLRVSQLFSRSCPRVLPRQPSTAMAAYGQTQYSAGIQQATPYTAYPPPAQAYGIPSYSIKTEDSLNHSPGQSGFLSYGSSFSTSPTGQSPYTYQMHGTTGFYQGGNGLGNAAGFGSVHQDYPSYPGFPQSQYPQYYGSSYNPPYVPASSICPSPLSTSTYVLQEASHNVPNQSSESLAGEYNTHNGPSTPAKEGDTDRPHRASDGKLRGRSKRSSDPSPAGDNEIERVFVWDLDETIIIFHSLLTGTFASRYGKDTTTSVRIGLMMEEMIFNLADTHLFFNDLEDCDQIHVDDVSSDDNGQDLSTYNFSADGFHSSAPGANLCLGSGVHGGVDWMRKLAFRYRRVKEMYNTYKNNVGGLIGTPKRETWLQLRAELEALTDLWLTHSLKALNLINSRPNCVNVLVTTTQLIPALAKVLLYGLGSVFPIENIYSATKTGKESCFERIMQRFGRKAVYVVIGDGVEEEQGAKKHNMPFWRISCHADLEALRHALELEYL
# Target sequence (Q15475 whole entry, looked up): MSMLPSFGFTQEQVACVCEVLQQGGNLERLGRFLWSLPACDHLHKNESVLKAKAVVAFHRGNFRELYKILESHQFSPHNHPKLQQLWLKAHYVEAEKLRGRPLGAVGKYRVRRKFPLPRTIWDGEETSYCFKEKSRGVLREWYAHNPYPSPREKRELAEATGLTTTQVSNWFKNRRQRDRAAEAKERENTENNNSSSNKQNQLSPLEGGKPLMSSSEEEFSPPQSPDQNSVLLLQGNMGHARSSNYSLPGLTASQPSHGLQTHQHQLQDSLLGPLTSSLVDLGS
#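 Six1/Eya2 binding was read as AlphaScreen signal after compounds were pinned into GST-Six1 plus His-tagged Eya2 (5X stock 250/500 nM) in pH 8.0 Tris/NaCl/TCEP buffer, beads added, then incubated 1 h, 37 C, dark.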
# ATXN2 expr inh – reduces ATXN2 reporter expression in HEK-293 cells | HEK-293 ATXN2-luciferase reporter, luminescence, 24 h | Potency, µM (highest dose often 57 µM), for the others: at the top dose activity change, negative = inhibition, most hits filed as inhibitors | hit rate 0.72% among 360,000 | AID 1745845; note: potency is the fitted concentration of half-maximal effect; % is set by controls: 0 for no effect and ±100 for the full control effect; nearly all actives have a fitted effect of over 55% in size
#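 ATXN2-luciferase reporter cells (luciferase flanked by upstream and downstream ATXN2 gene portions) were treated 24 h at 37 °C with compounds at up to 57 uM. SteadyGlo luminescence gave expression; GF-AFC fluorescence gave viability.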
# CtBP-E1A blk – inhibitors of CtBP/E1A interaction; AlphaScreen GST-E1A/His-CtBP binding, 1536-well; active compounds read low; activity change, % (concentration not given with the values); hit rate 0.49% among 340,000; in the data active = activity change below about -65%; inconclusive = mostly about -30% to -63%; note: % is set by controls: 0 for no effect and ±100 for the full control effect
#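 Protein mix (5X: 125 nM each GST-E1A, His-CtBP) was incubated with pinned compound 2 h at 37 deg C in dark, in 50 mM Tris pH 8.0 buffer with 300 mM NaCl. Glutathione donor and nickel acceptor beads followed; AlphaScreen signal read after 1 h.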
# TGFb inhibitor – inhibitors of TGF-b signaling; hit rate 1.2% among 410,000; HepG2 CAGA-GFP TGF-b/SMAD3 reporter, GFP fluorescence, 18 h; TGF-beta stimulated, 500 pg/mL final; Potency, µM (series often up to 46.1 µM), inactives show at the top dose activity, negative = inhibition, usual class: inhibitors; note: potency is the fitted concentration of half-maximal effect; % is set by controls: 0 for no effect and ±100 for the full control effect; nearly all actives have a fitted effect of over 65% in size
#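 Using HEPG2 CAGA-GFP reporter cells at 1000 cells/well, we pinned test compounds, stimulated with recombinant TGF-beta (500 pg/mL final) and measured total well GFP after 18 h.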
# ATXN viability – viability counter-screen for ATXN expression inhibitors; S2 cells (HEK-293 line with an ATXN2-luciferase reporter) viability, CellTiter-Fluor protease fluorescence, 24 h; Potency, µM (titrated, usually from 56.7 µM), most hits filed as cytotoxic; hit rate 0.49% among 400,000; AID 651635; note: potency is the fitted concentration of half-maximal effect; nearly all actives have a fitted effect of over 40% in size
# HepG2 tox – HepG2 cytotoxicity, counter-screen for TGF-b inhibitors; AID 588856; HepG2 CAGA-GFP viability, ATP luminescence, 18 h; hit rate 0.76% among 410,000; Potency, µM (doses to about 46.1 µM), without a hit: at the highest dose activity change, negative = cytotoxicity, usual class: cytotoxic; note: potency is the fitted concentration of half-maximal effect
#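 HepG2 CAGA-GFP cells (1000/well, DMEM with 1% FBS) received compound, then TGF-beta at 500 pg/mL final, and were incubated 18 hours at 37 degrees C. Viability was read by CellTiter-Glo luminescence. Media-only wells were set as complete cell-killing and DMSO as no toxicity.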
# * marks the source's active call; other numbers are inactive results; i = inactive; ? = inconclusive; · = no result shown. Only some compounds are listed: those with a hit (about 2.8% of all), similar ones and a draw of the others. Unless noted, calls come from the whole dose curve; as a rule, active = well fitted curve in the direction sought with a large enough effect; inconclusive = small, poorly fitted or top-dose-only effect, or another doubt; inactive = no such curve, though single readings can be large; an effect the other way counts as inactive or inconclusive.
SMILES,Six1-Eya2 inh,ATXN2 expr inh,CtBP-E1A blk,TGFb inhibitor,ATXN viability,HepG2 tox
O=C(CSc1nnc2c(Cl)cc(C(F)(F)F)cn12)N(Cc1ccccc1)Cc1ccccc1,-13.1,-8.3%,-9.9,2.7%,i,11.2µM*
Cc1cccc(/C=C/C(=O)c2ccc(NC3=NCCCS3)cc2)c1,8.8,·,·,?,10µM*,-94.9%
O=C(N/N=C/c1ccc([N+](=O)[O-])o1)c1sc2ccccc2c1Cl,?,·,·,?,31.6µM*,-185.7%
Cc1cc(C)c2nc(N(CCCN(C)C)C(=O)c3ccc(S(=O)(=O)N4CCCCCC4)cc3)sc2c1,-19.7,?,?,15.8µM*,i,-74.3%
CCN1CCc2c(sc(-n3cccc3)c2C(C)NC(=O)Nc2ccc(C(=O)OC)cc2)C1 (stereo not drawn),·,·,·,10µM*,·,-30.5%
COC(=O)C1=C(C(=O)OC)SC(=C2C(=S)C(C)(C)N(C(=O)C(C)C)c3ccccc32)S1,?,-29.6%,8.7,?,?,-61.0%
Cc1cccc(C(=O)NCC(=O)OCC(=O)c2ccc3ccccc3c2)c1,·,·,·,-9.7%,·,-2.9%
CCCCNc1c(-c2cccc(-c3cc(C(C)=O)cs3)c2)nc2ccc(C)cn12,-22.6,?,-28.9,?,15.8µM*,17.8µM*
Cc1ccccc1/C=N/Nc1nc2ccccc2[nH]1,12.3,30.1%,-8.2,-22.7%,i,-17.2%
COc1ccc2[nH]c3c(N4CCC(O)(c5cccc(C(F)(F)F)c5)CC4)ncnc3c2c1,-10.5,28.2µM*,-13.5,?,?,-98.2%
Cc1ccc(NC(=O)c2ccccc2)s1,-4.3,21.9%,2.2,-19.2%,i,-52.0%
COc1ccc(/C(C)=N/Nc2ccc(F)cc2F)c(O)c1,1.4,18.3%,-72.8*,-1.1%,i,6.4%
O=C(CSc1nc(Nc2ccc(F)cc2)c2ccccc2n1)c1ccc(F)cc1,·,·,·,-4.5%,·,-24.1%
COc1ccc(C(=O)Nn2c(SCC(=O)N3CCC(C)CC3)nc3ccccc3c2=O)cc1,?,?,-71.3*,-1.4%,i,-35.9%
CCC(=O)NCCCCCCNC(=O)CC,4.4,9.0%,7.1,6.5%,i,2.9%
CCc1c(C)sc2c1CCN(C(=O)Nc1ccccc1C(F)(F)F)C2c1ccccc1 (stereo not drawn),·,-36.1%,·,?,?,-19.3%
N#CCCN(/N=C/c1cccnc1)C1=NS(=O)(=O)c2ccccc21,-18.2,-6.5%,-24.0,9.3%,i,4.5%
O=C(c1cnsn1)N1CCOc2ccc(CN3CCOCC3)cc2C1,·,·,·,·,i,·
Cc1c(Cl)sn(-c2ccc(Cl)cc2)c1=O,-3.2,8.91µM*,-1.8,?,29.9µM*,-139.7%
Cn1cc(-c2cc3n(n2)CCC(=O)N3CC(=O)NCc2ccccc2)c2ccccc21,·,6.9%,·,-27.2%,i,-30.2%
COc1ccccc1NC(=O)Nc1nc(C(N)Cc2ccc(C(F)(F)F)cc2)cs1 (stereo not drawn),-1.6,-0.7%,-12.9,?,·,20µM*
COc1ccc(OCc2cccc(C(=O)Nc3cc(C)on3)c2)cc1,-1.1,2.24µM*,-3.2,?,i,-11.8%
OCCN1CCN(Cc2ccc3c(c2)CN(Cc2cnc(-c4ccccc4)s2)CCO3)CC1,·,·,·,·,i,·
Cc1cn(C)c(CC(=O)N2CCN(c3cccc(Cl)c3)CC2)c1C(=O)O,·,-5.5%,·,-1.7%,i,2.9%
CN1CCCC(CN(C)C(=O)c2cnn(-c3nccc(-c4ccccc4C(F)(F)F)n3)c2C2CC2)C1 (stereo not drawn),·,·,·,·,i,·
Nc1ccccc1NC(=O)c1ccc(CNC(=O)OCc2cccnc2)cc1,·,102.1%,·,·,·,·
